For one sequence, binding signal results are on record in paper PMC7862700, “An all-to-all approach to the identification of sequence-specific readers for epigenetic DNA modifications on cytosine”.

What all share (assay): DAPPL (digital affinity profiling via proximity ligation, sequencing); 10 mM Tris-HCl pH 7.5, 50 mM NaCl, 1 mM DTT, 4% glycerol, room temperature, 30 min; GST-TFs on glutathione beads, 16-mer random dsDNA library, 0.1% formaldehyde crosslink after washing; high values mean tight binding
One test addresses T1, FEV (Homo sapiens, UniProt Q99581 1-238).
T1 sequence: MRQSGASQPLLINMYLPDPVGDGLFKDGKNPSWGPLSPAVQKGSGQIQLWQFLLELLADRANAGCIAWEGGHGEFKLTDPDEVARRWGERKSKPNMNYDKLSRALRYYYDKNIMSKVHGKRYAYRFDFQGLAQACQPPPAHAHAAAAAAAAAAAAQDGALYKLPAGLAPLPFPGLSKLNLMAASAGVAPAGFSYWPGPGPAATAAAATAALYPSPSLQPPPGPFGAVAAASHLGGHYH
Conditions: protein: recombinant; tags: N-terminal GST; dsDNA, one strand shown. A digest of the protocol: (§1)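 Human transcription factors carrying a GST fusion were produced in yeast, bound to glutathione beads, tagged with DNA barcodes and pooled together with a tag-only sample. Each pool was held with 200 nmole of a random double-stranded 16-mer DNA library in Tris/NaCl/DTT/glycerol buffer for 30 min at room temperature, then washed, crosslinked in 0.1% formaldehyde, proximity-ligated with BsaI/T4 ligase (1 h, 37 °C), PCR-amplified and sequenced on an Illumina NextSeq500. Binding signal is the read frequency of each hexamer for a given factor divided by its frequency in the tag-only sample.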

In the next test the target is ETV5 (Homo sapiens, UniProt P41161 1-510). Conditions: protein: recombinant; tags: N-terminal GST; dsDNA, one strand shown. A digest of the protocol:
as §1

For the next test, the target named is HSF1 (Homo sapiens, UniProt Q00613 1-529). Conditions: protein: recombinant; tags: N-terminal GST; chain copies: 3; dsDNA, one strand shown. A digest of the protocol:
as §1

The next test addresses T2, SPIC (Homo sapiens, UniProt Q8N5J4 1-248).
T2 sequence: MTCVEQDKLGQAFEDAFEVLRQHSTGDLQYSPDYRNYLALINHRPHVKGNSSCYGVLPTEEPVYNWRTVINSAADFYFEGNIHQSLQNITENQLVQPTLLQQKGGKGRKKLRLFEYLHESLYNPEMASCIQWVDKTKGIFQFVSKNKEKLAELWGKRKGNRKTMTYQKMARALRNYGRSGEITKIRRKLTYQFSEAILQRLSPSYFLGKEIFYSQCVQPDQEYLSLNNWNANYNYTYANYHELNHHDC
Conditions: protein: recombinant; tags: N-terminal GST; dsDNA, one strand shown. In a few lines:
as §1

The target of a further test is ELF4 (Homo sapiens, UniProt Q99607 1-663). The conditions noted are these: protein: recombinant; tags: N-terminal GST; dsDNA, one strand shown. A digest of the protocol:
as §1

The target in the next test is T3, ELK4 (Homo sapiens, UniProt P28324-2 1-405).
T3 sequence: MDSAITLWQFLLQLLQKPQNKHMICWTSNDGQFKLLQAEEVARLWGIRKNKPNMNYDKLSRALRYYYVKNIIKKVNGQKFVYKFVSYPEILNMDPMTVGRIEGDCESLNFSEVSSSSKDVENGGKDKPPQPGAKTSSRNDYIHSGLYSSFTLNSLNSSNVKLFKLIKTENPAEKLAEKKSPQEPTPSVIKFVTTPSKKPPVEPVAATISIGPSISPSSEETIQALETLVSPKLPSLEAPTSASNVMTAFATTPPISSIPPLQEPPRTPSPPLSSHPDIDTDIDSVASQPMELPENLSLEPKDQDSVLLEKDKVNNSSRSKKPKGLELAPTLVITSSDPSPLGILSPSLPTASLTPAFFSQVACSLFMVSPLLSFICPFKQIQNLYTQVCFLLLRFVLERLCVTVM
Conditions: protein: recombinant; tags: N-terminal GST; dsDNA, one strand shown. In a few lines:
as §1

The target of the next test is T4, ETV2 (Homo sapiens, UniProt O00321 1-342).
T4 sequence: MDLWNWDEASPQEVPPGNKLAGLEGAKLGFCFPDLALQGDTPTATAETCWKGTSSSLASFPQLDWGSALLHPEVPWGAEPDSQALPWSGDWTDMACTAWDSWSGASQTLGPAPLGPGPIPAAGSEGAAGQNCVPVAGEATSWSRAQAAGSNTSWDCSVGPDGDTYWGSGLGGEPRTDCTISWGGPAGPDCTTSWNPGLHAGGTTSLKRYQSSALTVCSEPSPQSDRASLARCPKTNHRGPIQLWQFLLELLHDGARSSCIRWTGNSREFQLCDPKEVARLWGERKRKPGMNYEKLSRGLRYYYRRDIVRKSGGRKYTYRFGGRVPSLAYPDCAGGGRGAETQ
The conditions noted are these: protein: recombinant; tags: N-terminal GST; dsDNA, one strand shown. In a few lines:
as §1

In another test the target is T5, ELF3 (Homo sapiens, UniProt P78545 1-371).
T5 sequence: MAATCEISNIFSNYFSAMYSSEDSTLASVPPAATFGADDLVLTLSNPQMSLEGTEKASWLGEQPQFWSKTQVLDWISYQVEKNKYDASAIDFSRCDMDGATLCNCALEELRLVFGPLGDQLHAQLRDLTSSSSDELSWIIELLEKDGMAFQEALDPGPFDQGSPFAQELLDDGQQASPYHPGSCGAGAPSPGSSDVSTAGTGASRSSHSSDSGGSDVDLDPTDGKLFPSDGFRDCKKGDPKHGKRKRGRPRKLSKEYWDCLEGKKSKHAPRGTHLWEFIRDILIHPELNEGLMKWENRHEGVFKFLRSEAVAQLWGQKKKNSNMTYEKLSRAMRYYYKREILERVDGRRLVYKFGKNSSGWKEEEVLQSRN
Conditions: protein: recombinant; tags: N-terminal GST; dsDNA, one strand shown. In a few lines:
as §1

A further test has as its target CRX (Homo sapiens, UniProt O43186 1-299). The conditions noted are these: protein: recombinant; tags: N-terminal GST; dsDNA, one strand shown. In a few lines: as §1
The target of the next test is ETV1 (Homo sapiens, UniProt P50549 1-477). Conditions: protein: recombinant; tags: N-terminal GST; dsDNA, one strand shown. A digest of the protocol:
as §1

For another test, the target named is T6, ERF (Homo sapiens, UniProt P50548 1-548).
T6 sequence: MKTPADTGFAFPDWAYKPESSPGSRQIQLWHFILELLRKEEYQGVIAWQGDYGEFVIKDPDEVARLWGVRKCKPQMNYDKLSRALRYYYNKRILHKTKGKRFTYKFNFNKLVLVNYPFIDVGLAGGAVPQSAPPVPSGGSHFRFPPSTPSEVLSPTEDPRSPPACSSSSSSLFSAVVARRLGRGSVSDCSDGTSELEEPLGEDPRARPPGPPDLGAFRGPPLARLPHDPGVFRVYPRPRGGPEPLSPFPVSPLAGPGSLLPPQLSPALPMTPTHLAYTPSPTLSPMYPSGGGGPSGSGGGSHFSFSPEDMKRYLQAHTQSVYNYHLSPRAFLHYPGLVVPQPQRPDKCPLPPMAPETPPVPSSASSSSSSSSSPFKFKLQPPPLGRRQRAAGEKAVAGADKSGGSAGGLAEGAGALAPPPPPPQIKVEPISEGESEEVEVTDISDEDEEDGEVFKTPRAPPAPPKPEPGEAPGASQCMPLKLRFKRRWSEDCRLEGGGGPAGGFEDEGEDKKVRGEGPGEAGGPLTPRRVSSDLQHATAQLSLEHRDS
Conditions: protein: recombinant; tags: N-terminal GST; dsDNA, one strand shown. A digest of the protocol:
as §1

Another test has as its target T7, ETV3L (Homo sapiens, UniProt Q6ZN32 1-361).
T7 sequence: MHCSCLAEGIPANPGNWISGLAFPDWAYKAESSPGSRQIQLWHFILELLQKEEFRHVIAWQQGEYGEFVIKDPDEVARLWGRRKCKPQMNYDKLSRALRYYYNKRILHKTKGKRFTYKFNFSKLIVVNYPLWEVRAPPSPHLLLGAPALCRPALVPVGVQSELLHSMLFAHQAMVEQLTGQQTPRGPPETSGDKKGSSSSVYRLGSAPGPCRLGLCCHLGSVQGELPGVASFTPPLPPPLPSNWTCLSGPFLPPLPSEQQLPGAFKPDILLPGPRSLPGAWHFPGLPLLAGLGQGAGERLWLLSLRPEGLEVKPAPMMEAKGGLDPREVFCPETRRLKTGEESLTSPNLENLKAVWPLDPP
The conditions noted are these: protein: recombinant; tags: N-terminal GST; dsDNA, one strand shown. A digest of the protocol: as §1

A further test addresses T8, ETS2 (Homo sapiens, UniProt P15036 1-469).
T8 sequence: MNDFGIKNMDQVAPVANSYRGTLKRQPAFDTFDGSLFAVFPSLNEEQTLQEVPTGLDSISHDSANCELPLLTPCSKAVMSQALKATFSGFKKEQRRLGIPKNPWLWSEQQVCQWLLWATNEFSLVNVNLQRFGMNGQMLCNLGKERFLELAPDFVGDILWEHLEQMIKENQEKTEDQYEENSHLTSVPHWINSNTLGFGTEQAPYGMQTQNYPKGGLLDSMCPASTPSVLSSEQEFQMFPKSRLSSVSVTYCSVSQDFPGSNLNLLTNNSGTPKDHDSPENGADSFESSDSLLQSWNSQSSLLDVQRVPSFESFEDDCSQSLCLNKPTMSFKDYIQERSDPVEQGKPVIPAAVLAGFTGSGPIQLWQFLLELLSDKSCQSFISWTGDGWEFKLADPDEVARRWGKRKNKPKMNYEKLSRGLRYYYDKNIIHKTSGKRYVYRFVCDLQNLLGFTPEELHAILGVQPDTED
The conditions noted are these: protein: recombinant; tags: N-terminal GST; dsDNA, one strand shown. In a few lines:
as §1

A further test addresses T9, SPDEF (Homo sapiens, UniProt O95238 1-335).
T9 sequence: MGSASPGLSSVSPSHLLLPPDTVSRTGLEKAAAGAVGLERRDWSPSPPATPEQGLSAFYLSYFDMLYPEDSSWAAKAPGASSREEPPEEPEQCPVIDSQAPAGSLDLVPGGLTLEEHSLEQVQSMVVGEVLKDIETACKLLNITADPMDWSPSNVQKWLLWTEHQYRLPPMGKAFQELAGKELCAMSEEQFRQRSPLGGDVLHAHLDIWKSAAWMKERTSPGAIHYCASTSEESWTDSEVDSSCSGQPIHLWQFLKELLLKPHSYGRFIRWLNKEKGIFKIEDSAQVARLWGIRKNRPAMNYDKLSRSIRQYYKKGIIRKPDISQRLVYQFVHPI
Conditions: protein: recombinant; tags: N-terminal GST; dsDNA, one strand shown. A digest of the protocol:
as §1

The next test has as its target T10, ETV7 (Homo sapiens, UniProt Q9Y603 1-341).
T10 sequence: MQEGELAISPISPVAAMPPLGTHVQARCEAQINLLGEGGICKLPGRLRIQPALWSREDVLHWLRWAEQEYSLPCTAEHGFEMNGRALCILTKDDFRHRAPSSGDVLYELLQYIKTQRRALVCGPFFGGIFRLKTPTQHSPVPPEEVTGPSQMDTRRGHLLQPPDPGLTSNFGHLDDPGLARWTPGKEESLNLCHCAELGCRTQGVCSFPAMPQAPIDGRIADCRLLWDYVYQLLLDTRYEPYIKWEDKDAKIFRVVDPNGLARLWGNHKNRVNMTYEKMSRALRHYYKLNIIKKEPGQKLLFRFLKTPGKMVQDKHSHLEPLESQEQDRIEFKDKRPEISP
The conditions noted are these: protein: recombinant; tags: N-terminal GST; dsDNA, one strand shown. A digest of the protocol: as §1

In a further test the target is T11, ELF5 (Homo sapiens, UniProt Q9UKW6-2 1-255).
T11 sequence: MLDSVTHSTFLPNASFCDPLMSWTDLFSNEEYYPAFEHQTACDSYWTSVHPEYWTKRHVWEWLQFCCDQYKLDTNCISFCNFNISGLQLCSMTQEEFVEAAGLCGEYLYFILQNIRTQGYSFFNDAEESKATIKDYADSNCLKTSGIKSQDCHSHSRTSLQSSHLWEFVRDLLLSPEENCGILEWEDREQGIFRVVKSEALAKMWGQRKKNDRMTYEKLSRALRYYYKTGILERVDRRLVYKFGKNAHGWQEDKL
The conditions noted are these: protein: recombinant; tags: N-terminal GST; dsDNA, one strand shown. A digest of the protocol: as §1

For a further test, the target named is T12, ETV3 (Homo sapiens, UniProt P41162-2 1-143).
T12 sequence: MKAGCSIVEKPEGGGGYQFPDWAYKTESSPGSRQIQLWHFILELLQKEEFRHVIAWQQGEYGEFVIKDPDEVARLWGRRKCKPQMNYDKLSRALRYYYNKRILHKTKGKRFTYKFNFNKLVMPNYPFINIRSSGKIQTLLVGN
The conditions noted are these: protein: recombinant; tags: N-terminal GST; dsDNA, one strand shown. A digest of the protocol: as §1

The next test has as its target ETV6 (Homo sapiens, UniProt P41212 1-452). Conditions: protein: recombinant; tags: N-terminal GST; dsDNA, one strand shown. In a few lines: as §1

ETV1, sequence (P50549 whole entry): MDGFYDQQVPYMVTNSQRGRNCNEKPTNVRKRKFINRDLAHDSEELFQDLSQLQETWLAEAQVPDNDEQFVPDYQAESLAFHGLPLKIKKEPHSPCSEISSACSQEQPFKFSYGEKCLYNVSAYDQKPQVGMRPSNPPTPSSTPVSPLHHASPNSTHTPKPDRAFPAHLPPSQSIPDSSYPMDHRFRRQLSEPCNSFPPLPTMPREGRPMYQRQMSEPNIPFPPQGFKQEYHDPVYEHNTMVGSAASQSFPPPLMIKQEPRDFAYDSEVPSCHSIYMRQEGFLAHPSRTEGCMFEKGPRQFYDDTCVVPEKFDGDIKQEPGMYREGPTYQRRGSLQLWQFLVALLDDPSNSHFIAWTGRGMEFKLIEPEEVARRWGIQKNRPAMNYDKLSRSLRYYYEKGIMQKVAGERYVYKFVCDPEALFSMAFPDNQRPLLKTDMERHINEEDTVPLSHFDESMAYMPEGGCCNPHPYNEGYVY
HSF1, sequence (Q00613 whole entry): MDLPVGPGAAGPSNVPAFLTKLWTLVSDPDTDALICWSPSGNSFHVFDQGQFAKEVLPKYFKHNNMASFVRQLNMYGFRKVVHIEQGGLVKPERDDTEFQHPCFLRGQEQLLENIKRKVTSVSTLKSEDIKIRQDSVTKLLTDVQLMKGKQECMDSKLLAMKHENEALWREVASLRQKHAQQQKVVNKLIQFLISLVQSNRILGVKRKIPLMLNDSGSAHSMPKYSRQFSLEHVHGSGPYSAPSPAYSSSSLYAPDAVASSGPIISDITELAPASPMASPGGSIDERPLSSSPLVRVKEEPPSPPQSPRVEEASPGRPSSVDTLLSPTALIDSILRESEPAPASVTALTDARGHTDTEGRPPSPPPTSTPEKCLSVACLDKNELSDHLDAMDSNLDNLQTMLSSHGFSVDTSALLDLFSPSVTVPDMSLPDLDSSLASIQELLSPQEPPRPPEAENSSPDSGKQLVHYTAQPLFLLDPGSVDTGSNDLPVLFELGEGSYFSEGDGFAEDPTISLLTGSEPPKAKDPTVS
ETV6, sequence (P41212 whole entry): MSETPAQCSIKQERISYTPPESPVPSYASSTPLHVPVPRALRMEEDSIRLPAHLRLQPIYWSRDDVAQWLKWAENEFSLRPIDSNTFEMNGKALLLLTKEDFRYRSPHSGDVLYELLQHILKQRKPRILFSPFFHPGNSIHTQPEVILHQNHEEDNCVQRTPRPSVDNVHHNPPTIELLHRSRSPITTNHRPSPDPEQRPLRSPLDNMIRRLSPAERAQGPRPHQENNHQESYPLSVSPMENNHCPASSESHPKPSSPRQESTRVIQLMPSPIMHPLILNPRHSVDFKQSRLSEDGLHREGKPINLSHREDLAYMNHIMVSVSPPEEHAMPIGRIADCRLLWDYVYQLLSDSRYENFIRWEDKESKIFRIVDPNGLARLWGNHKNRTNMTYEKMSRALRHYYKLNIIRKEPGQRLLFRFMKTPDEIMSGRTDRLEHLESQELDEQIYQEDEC
CRX, sequence (O43186 whole entry): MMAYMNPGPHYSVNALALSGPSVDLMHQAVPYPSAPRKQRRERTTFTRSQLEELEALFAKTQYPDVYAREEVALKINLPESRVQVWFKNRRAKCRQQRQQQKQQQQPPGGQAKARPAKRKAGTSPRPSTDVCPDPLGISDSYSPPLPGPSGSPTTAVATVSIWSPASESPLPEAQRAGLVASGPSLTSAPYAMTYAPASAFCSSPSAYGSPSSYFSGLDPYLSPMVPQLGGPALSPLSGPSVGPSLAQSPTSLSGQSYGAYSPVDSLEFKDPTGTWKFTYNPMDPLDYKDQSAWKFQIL
ELF4, sequence (Q99607 whole entry): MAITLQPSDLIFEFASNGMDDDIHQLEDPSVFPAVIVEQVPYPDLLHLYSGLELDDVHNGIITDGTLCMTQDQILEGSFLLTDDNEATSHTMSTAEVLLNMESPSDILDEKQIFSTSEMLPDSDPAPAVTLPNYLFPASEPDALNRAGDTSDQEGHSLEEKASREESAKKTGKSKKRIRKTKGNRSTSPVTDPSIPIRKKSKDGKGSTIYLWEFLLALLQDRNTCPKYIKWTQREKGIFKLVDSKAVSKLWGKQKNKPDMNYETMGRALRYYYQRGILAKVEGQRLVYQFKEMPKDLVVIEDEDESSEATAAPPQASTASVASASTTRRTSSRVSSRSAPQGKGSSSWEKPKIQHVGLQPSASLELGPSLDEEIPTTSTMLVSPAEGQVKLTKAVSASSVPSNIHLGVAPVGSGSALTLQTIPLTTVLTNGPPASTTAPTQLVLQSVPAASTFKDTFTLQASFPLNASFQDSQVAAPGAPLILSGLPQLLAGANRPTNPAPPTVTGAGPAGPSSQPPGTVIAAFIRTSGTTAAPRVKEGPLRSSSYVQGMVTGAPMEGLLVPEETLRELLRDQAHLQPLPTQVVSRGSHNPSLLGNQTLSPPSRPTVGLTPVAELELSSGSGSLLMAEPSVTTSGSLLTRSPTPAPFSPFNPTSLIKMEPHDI
ETV5, sequence (P41161 whole entry): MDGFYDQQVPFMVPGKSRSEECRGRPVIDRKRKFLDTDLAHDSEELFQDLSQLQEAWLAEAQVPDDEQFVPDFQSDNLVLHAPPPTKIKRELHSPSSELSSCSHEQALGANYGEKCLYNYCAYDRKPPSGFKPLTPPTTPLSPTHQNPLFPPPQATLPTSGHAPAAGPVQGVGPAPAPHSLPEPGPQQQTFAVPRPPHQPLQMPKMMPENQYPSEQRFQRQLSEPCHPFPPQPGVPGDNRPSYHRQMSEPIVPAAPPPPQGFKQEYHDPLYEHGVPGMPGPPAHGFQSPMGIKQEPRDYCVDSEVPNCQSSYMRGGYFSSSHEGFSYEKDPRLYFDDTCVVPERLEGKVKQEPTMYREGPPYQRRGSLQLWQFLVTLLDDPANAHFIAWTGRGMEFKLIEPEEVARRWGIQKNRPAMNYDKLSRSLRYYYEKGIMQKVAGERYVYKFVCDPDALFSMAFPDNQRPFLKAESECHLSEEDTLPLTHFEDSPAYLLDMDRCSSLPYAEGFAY

Regarding TTGTAT, the binding signal was 1.26 fold enrichment (6-mer frequency, TF over GST control) in the test with FEV; 1.26 fold enrichment (6-mer frequency, TF over GST control) in the test with ETV5; 1.21 fold enrichment (6-mer frequency, TF over GST control) in the test with HSF1; 1.28 fold enrichment (6-mer frequency, TF over GST control) with SPIC; 1.35 fold enrichment (6-mer frequency, TF over GST control) with ELF4; 1.43 fold enrichment (6-mer frequency, TF over GST control) with ELK4. Also, the binding signal with ETV2 is 1.4 fold enrichment (6-mer frequency, TF over GST control); with ELF3 it was 1.34 fold enrichment (6-mer frequency, TF over GST control); with CRX, 1.42 fold enrichment (6-mer frequency, TF over GST control); with ETV1, 1.3 fold enrichment (6-mer frequency, TF over GST control); with ERF, 1.28 fold enrichment (6-mer frequency, TF over GST control); with ETV3L, 1.37 fold enrichment (6-mer frequency, TF over GST control). Further, the binding signal with ETS2 was 1.4 fold enrichment (6-mer frequency, TF over GST control); with SPDEF, 1.41 fold enrichment (6-mer frequency, TF over GST control); in the test with ETV7, 1.21 fold enrichment (6-mer frequency, TF over GST control); with ELF5 it was 1.35 fold enrichment (6-mer frequency, TF over GST control); with ETV3, 1.41 fold enrichment (6-mer frequency, TF over GST control); in the test with ETV6 it was 1.25 fold enrichment (6-mer frequency, TF over GST control).
